# High-throughput results: PubChem BioAssay, Broad Institute
# These entries were drawn from the full list.
# aSyn 5UTR act: Activators via SNCA 5'UTR binding, MLPCN. alpha-synuclein 5'UTR reporter, activators screen. activity score, % (tested at 7.5 µM), hits read low. 300,000 compounds, 7.1% hits; in the data active = activity score below about -60%
# Hits are given with their value; i = inactive.
SMILES,aSyn 5UTR act
CSc1cccc(NC(=O)c2sc3nc4n(c(=O)c3c2C)CCC4)c1,-131
CCOC(=O)Nc1ccc2c(COC(=O)c3ccccc3O)cc(=O)oc2c1,-83
CC(C)(C)C1CCc2onc(C(=O)Nc3cccc(O)c3)c2C1 (centres undefined),-92.3
CC(C)(C)c1ccc(C(=O)NCCC(=O)N2CCCC2)cc1,-105
O=C1C[C@H]2[C@H](CO)[C@@H](OC(=O)c3ccc(-c4ccccc4)cc3)C[C@H]2O1,-87
COc1ccccc1C(=O)NN=C1CCN(Cc2ccccc2)CC1,-73
Cc1cc(C)cc(NC(=O)/C(C#N)=C/c2cn(CC(=O)NCc3ccco3)c3ccccc23)c1,i
COc1ccc(-c2csc(NC(=O)COC(=O)C3=COCCO3)n2)cc1,-128.2
Cc1cc(CNC(=O)c2cc(COc3ccc(F)c(F)c3)on2)nn1C,-124
Cc1cc(C(=O)Nc2sc(C)c(C)c2C#N)no1,-170
CC1CCCC(C)N1CCCNC(=O)c1cc2c(s1)-c1ccccc1OC2 (centres undefined),i
CC1Oc2cc3oc4c(O)c(O)ccc4c(=O)c3c(O)c2C1(C)C (centres undefined),-149.6
O=C(Nc1ccccc1)Nc1ccc2c(c1)CCC2,-135
Cc1ccc(N/N=C(\C#N)C(=N)N2CCOCC2)cc1,-141
CCCCc1ccc(-c2nc(NC(=O)C3C4CCC(O4)C3C(=O)O)sc2C)cc1 (centres undefined),-128.3
CCC1CCCCN1C(=O)c1ccc(OC2CCN(C(=O)CCOC)CC2)cc1 (centres undefined),-82.2
O=C(Cc1noc2ccccc12)Nc1ccccn1,-89.1
CCOc1nc(NCc2ccco2)nc(Nc2ccccc2F)n1,-108
Cc1ccc(CNC(=O)Nc2cccc(C)c2)cc1,-117
Cc1cc(C)c(OCC(=O)Nc2cccc(O)c2)cc1C,-113.7
Cn1c(C(=O)NCCc2c[nH]c3ccccc23)cc2sccc21,-237
COc1ccc(C(=O)/C=C\c2ccc(NC(=O)c3cccs3)cc2)cc1,-129
CCC(C)Nc1nc(N)c([N+](=O)[O-])c(Nc2ccccc2OC)n1 (centres undefined),i
CCOC(=O)C(C)Oc1cccc2c(=O)n(CC(=O)NCc3ccco3)ccc12 (centres undefined),i
O=C(CC(=O)c1cc(Cl)ccc1O)c1ccccc1,-99
SMILES,aSyn 5UTR act
O=C(/C=C1\SC(=O)N(CC(=O)Nc2ccc(F)cc2)C1=O)Nc1ccc(Cl)cc1,-196
O=C(N/N=C/C(Br)=C/c1ccccc1)c1cnccn1,-110.4
Cc1c(C(=O)Nc2nnc(C(F)(F)F)s2)oc2ccccc12,-236
C/C(=N\NC(=O)c1c[nH]c2ccccc12)c1ccccn1,i
CCc1nc(NC(C)(C)C)c2cnn(-c3ccccc3)c2n1,-129
CC(=O)c1ccc(N=Nc2ccc(C)cc2)cc1,i
Cc1ccc(OCC(=O)N2CCOCC2)cc1C,-68.0
CCC(=O)Nc1ccc2nc(C3CC3)n(Cc3ccccc3)c(=O)c2c1,-200.7
CCC(SC1=Nc2ccccc2C2=NC(CC(C)C)C(=O)N12)C(=O)Nc1ccc2c(c1)OCO2 (centres undefined),-64.0
CC(/C=N/NC(=O)c1nnn(-c2nonc2N)c1C(C)C)=C\c1ccco1,-62.2
CCOc1ccc2cc(C#N)c(SCC(=O)N3CCOCC3)nc2c1,-94.2
C=CCn1c(SCc2c(C)noc2C)nc2sc3c(c2c1=O)CCCCC3,i
CCOC(=O)C1CCN(c2ncnc3c2cnn3-c2ccc(Cl)cc2)CC1,i
CCOc1ccc2nc(NC(=O)C3=NNC(=O)CC3)sc2c1,-73
Cc1ccccc1C(=O)Nc1nnc(S(=O)(=O)N(C)Cc2ccco2)s1,-71.5
CC(C)(C)S(=O)(=O)c1cnc2c(-c3ccsc3)cnn2c1N,-74
O=C(NCCc1ccccc1F)c1cccc2cccnc12,-147
O=C(/C=C/c1ccco1)Nc1nc(-c2ccccn2)cs1,-79
O=C(Nc1ccc(Cl)c(Cl)c1)Nc1ccon1,-69
Cc1ccc(NC(=O)c2cc(C)on2)cc1,-96
O=C(CCCc1ccccc1)Nc1ccc(Br)cc1F,-71
COCCCNC(=O)/C=C1\Sc2ccccc2N(Cc2ccccc2F)C1=O,-94
O=Cc1ccc(-c2nc3ccccc3s2)o1,-98
Cc1occc1C(=O)N/N=C/c1cccs1,-82
Cc1ccnc(NC(=O)CCNC(=O)c2ccc(Cl)cc2)c1,-110.3
SMILES,aSyn 5UTR act
O=C(Nc1nc(-c2ccccn2)cs1)c1cc(Cl)ccc1[N+](=O)[O-],i
CC(/C=N/NC(=O)Cc1cccs1)=C\c1ccco1,-98.2
CC(=O)Nc1nnc(SCc2ccccc2F)s1,-76
c1ccc(C2=Nc3ccccc3NC(c3ccccc3)C2)cc1 (centres undefined),-178
COc1ccc(-c2nnc(SCc3ccccn3)n2C)cc1,-67
O=C(N/N=C1\CCc2ccccc21)c1ccncc1,-160
Cc1[nH][nH]c(=O)c1C(c1c(C)[nH][nH]c1=O)c1cn(Cc2ccc(Cl)c(Cl)c2)c2ccccc12,i
Cc1cc(C(=O)CN2C(=O)c3ccccc3S2(=O)=O)c(C)n1-c1ccccc1,i
CC(C)c1ccc(C(=O)Nc2cccnc2)cc1,-96
CCOc1ccc(NC(=O)Nc2nnc(CC)s2)cc1,-105
Cc1cc2sc3ccccc3c(=O)c2c(C)c1O,-96
Cc1cc(C)c2c(N)c3ccccc3nc2n1,-623
O=C(c1cc(-c2ccccc2O)on1)N1CCCCCC1,-140
Cc1nn(-c2ccccc2)c2sc(C(=O)N(CC(=O)NC3CCCC3)Cc3ccco3)cc12,-67
CCC(NC(=O)c1ccccc1NC(=O)c1ccc(OC)cc1)C(=O)N1CCCC1 (centres undefined),-69
O=C(Nc1ccc(O)cc1)c1ccc(NC(=O)c2cccs2)cc1,-69.6
Cc1ccc(NC(=O)c2cc(-c3cccc(O)c3)on2)cc1C,-115
CCOc1ccc2nc(SCC(=O)NC3CC3)sc2c1,-68
C=CCNC(=S)N/N=C(\C)c1ccccn1,i
COc1cccc(-c2cc(C(=O)NCc3ccco3)no2)c1,-97
CCc1nnc(NC(=O)C=C(C)C)s1,-140
Cc1ccc(Nc2nc(-c3sc(N)nc3C)cs2)cc1,-134
N#Cc1nc(-c2cccc3ccccc23)oc1N1CCCCC1,-155.1
O=C(Nc1ccc2nc[nH]c2c1)c1ccco1,-74.4
COc1ccc(OC)c(C(=O)Cn2nnc(-c3ccc(N4CCOCC4)cc3)n2)c1,-135
SMILES,aSyn 5UTR act
Cc1cccc(N(C)S(=O)(=O)c2ccc(-c3cc(C)no3)s2)c1,i
N#C/C(=C/c1ccc(N2CCCCCC2)o1)c1cccc(F)c1,-286.4
N#Cc1ccsc1NC(=O)c1ccc(Cl)c([N+](=O)[O-])c1,-115.9
COc1ccc(/C=C/C(=O)NC2CCCCCCC2)cc1S(=O)(=O)N1CCOCC1,-112
O=C1CC(c2cc(Br)ccc2F)c2cc3c(cc2N1)CCC3 (centres undefined),i
CCCOc1ccc(C(=O)Nc2ccc(C)cc2[N+](=O)[O-])cc1,-72
Cc1ccccc1OCC(=O)N/N=C/c1ccc([N+](=O)[O-])o1,-68
Clc1ccc(-c2nnc(-c3ccccc3Cl)o2)cc1,-82
COc1ccc2oc(-c3ccc(C)c(NC(=O)c4ccc(N5CCOCC5)c([N+](=O)[O-])c4)c3)nc2c1,-95
O=C(NCc1ccccn1)Nc1cccc(Cl)c1,-177
O=C1c2ccc3c4c(ccc(c24)C(=O)N1CCCCO)C(=O)N(CCCCO)C3=O,i
